The list is not random: actives were taken first. Their share in the collection is about 12%.
CHOP inhibitor: CHOP inhibition in unfolded protein response; CHO-K1 CHOP-promoter luciferase, tunicamycin-induced, 15-18 h; AID 2732; 220,000 compounds, 3.8% hits; inhibition, % at 10 µM;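 active means compounds that reduced the stress-induced luciferase reporter signal by more than about 70% of percent inhibition, limit read from the data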;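 further: 0% = tunicamycin plus vehicle and 100% = wells without tunicamycin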
Arbovirus inh: antivirals against arbovirus infection | arbovirus infection cell-based antiviral screen | inhibition, % at 10 µM | 200,000 compounds, 0.37% hits | AID 1251; in the data active means inhibition above about 30%
L major viab: Leishmania major promastigote growth inhibition; AID 1063; Leishmania major promastigotes, resazurin fluorescence viability; inhibition, % at 10 µM; 200,000 compounds, 9% hits; in the data active means inhibition above about 50%;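 further: promastigotes grown with compound for 44 hours at 28 °C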
WT yeast gro inh: growth inhibition of WT yeast, mitochondrial fusion screen; inhibition, % at 10 µM; mitochondrial fusion phenotypic screen, WT strain; 190,000 compounds, 2.1% hits; in the data active means inhibition above about 58%; tested in S. cerevisiae
Numbers without * were called inactive; . = no result given.

SMILES | CHOP inhibitor | Arbovirus inh | L major viab | WT yeast gro inh
CC(=O)CSc1nc2ccc(Nc3nc(N4CCOCC4)nc(N4CCOCC4)n3)cc2s1 | -25.5 | -21.3 | 64.4* | 8.6
Cc1cc(C)c2cc(CN(CCO)C(=O)Nc3ccc(F)cc3)c(=O)[nH]c2c1 | 14.3 | 3.4 | -2.0 | 20.0
O=c1/c(=C/c2ccc(O)cc2)sc2n1CCCN=2 | 33.3 | 46.8* | 14.0 | -8.1
COc1ccc(C(=O)C2CCCN(C(=O)c3ccc4cc[nH]c4c3)C2)c(C)c1 (stereo not drawn) | 5.5 | 16.6 | -0.3 | 9.4
O=C(NCc1nc2ccccc2[nH]1)C1=C[C@@H](c2csc3ccccc23)C[C@@H](OCc2ccc(CO)cc2)O1 | 61.7 | -0.7 | 95.5* | 8.6
Cc1ccc(NS(=O)(=O)c2ccc(C(=O)N3CCN(c4ncccn4)CC3)cc2)cc1 | 48.6 | 14.3 | -10.8 | 0.8
N#C/C(=C\c1c(N2CCCCC2)nc2ccccn2c1=O)C(=O)NCc1ccco1 | 22.3 | 2.1 | 82.9* | -2.6
CCCCCc1cc(=O)oc2c(C(CCN3CCCC(C)C3)c3ccc4c(c3)OCO4)c(OC)cc(OC)c12 (stereo not drawn) | 77.4* | . | . | .
COc1cc(C(=O)Nc2nc(-c3ccc(C)cc3)cs2)ccc1OCC(=O)N1CCOCC1 | 36.6 | 90.8* | 94.8* | 13.3
O=C(COc1ccccc1)OCc1csc(Nc2ccccc2)n1 | -9.3 | -8.7 | 49.1 | 28.9
O=C1OCC2OC(O)C(O)C(O)C2OC(=O)c2cc(O)c(O)c(O)c2-c2c(O)c(O)c3oc(=O)c4c(c(O)c(O)c5oc(=O)c2c3c54)-c2c1cc(O)c(O)c2O (stereo not drawn) | -17.7 | . | . | .
Cc1ccc(C(=O)Nc2cccc(N(C)S(C)(=O)=O)c2)cc1S(=O)(=O)Nc1ccccc1 | -3.7 | 4.7 | 75.3* | -3.8
CCc1ccc(OCC(=O)Nc2cccc3c2CCCC3)cc1 | 79.1* | -1.6 | -6.2 | 20.6
O=C(NN=C(Cc1ccccc1)Cc1ccccc1)c1ccccc1O | -27.6 | -4.5 | 61.1* | 77.0
COc1ccc(NC2c3ccccc3C(=O)N2c2cccnc2)cc1 (stereo not drawn) | 7.4 | . | . | .
S=C(NCC1CC1)N/N=C/c1ccccc1Cl | -25.6 | . | . | .
COc1cccc(C(=O)Oc2ccc(N3C(=O)CCC3=O)c(C)c2)c1 | 1.3 | 6.5 | -5.2 | 7.5
NS(=O)(=O)c1ccc(N/C=C\C(=O)c2ccc3ccccc3c2)cc1 | -26.2 | -12.5 | -7.4 | 2.4
CCCCc1nc(Cl)c(C#N)c2c1CCCC2 | 87.5* | 11.0 | 22.6 | -5.8
COc1ccc(CNC(=O)COC(=O)CCC2CCCCC2)cc1 | -6.0 | 1.8 | 2.6 | 12.6
COc1ccc(C2C(C#N)=C(N)Oc3n[nH]c(C)c32)cc1CSc1ccccn1 (stereo not drawn) | 10.2 | -4.5 | 97.6* | -7.0
COc1ccccc1CNC(=O)/C=C/c1ccc(Br)o1 | -15.4 | 1.4 | 2.1 | -9.4
Cc1ccc(C(=O)c2coc3cc([N+](=O)[O-])c(O)c([N+](=O)[O-])c23)cc1 | 10.5 | 36.5* | -12.3 | -27.1
O=Cc1[nH]c2ccccc2c1N(C(=O)CCl)c1ccccc1 | 87.3* | . | . | .
CCOc1ccc(NC(=O)CSc2ncc(-c3ccc(F)cc3)n2Cc2ccco2)cc1 | 42.2 | . | . | .
SMILES | CHOP inhibitor | Arbovirus inh | L major viab | WT yeast gro inh
CCc1cccc(NC(=O)CS(=O)Cc2nc(-c3ccc(C)cc3)oc2C)c1 (stereo not drawn) | 92.8* | -17.4 | 1.4 | 35.2
CCn1c(SCc2nc3ccccc3s2)nnc1-c1ccccc1 | -10.5 | 5.5 | 65.3* | 14.2
CC(C)(C)NC(=O)NC(=O)COC(=O)COc1ccc2c(c1)CCC2 | 84.8* | 3.6 | -7.3 | 11.3
COc1ccc(S(=O)(=O)NCCSCc2cccc(C)c2)cc1Br | 84.5* | -43.1 | -1.5 | 64.9*
N#CCC(=O)N/N=C/c1cccc(Oc2ccccc2)c1 | 20.4 | 0.0 | 12.5 | -7.8
O=C(NNc1ccccc1[N+](=O)[O-])Nc1ccccc1 | 38.0 | -3.6 | -0.1 | -10.8
O=C(NC1(C(=O)NC2CCCCC2)CCCCC1)c1ccc2c(c1)OCO2 | 2.3 | -3.0 | 93.3* | -3.0
CC(C)(C)OC(=O)COc1cc(OCC(=O)OC(C)(C)C)c2c(=O)cc(-c3ccccc3)oc2c1 | 16.1 | -34.3 | 50.3* | -21.1
NCCCC[C@H]1CNC(=O)C(=O)N1CCc1cccc(F)c1 | 1.8 | . | . | .
CC(=O)Nc1ccc(NC(=O)C2CC(=O)N(c3ccccc3Cl)C2)cc1 (stereo not drawn) | -16.4 | 1.7 | -0.2 | -8.0
O=C(Nc1ccc(Oc2cccc3ccccc23)cc1)c1ccco1 | 45.1 | -36.2 | 12.2 | 79.4*
Cc1cc(C)c(OCCN(C)C)c(Cl)c1 | 7.5 | 6.7 | 1.4 | 18.5
COc1ccccc1OCCn1cc(/C=C(\C#N)C(=O)NCc2cccs2)c2ccccc21 | 45.3 | -4.8 | 94.2* | -9.0
C/C(=N\NC(=O)c1cc(-c2ccncc2)nc2ccccc12)c1ccc(OC(F)F)cc1 | 15.9 | 1.6 | 89.0* | 3.9
CC(C)(C)C(=O)O/N=C(\N)c1ccc(-c2csnn2)cc1 | -10.5 | . | . | .
CCOC(=O)c1[nH]c2ccc(Br)cc2c1NC(=O)CCN1CCC(C)CC1 | 53.4 | 2.7 | 41.4 | 3.1
O=C1c2ccccc2C(=O)N1CC#CCN1CCN(C2CCCCC2)CC1 | -7.3 | -4.6 | 16.0 | 23.2
O=c1c(Cl)c(NCc2ccco2)cnn1C12CC3CC(CC(C3)C1)C2 | 10.5 | 7.3 | 3.8 | -17.5
COc1cccc(C2CC(c3ccccc3)=NN2S(=O)(=O)c2ccc(C)cc2)c1OC (stereo not drawn) | 10.6 | -7.1 | 61.1* | 57.5
Cc1cc(C)nc(/N=C2\NC(=O)CC(C(=O)O)N2c2cccc(Cl)c2)n1 (stereo not drawn) | -21.0 | 0.6 | -1.2 | -0.3
CCC(C)[C@H](N)c1nnc(SCC(=O)c2ccc(Cl)cc2)o1 (stereo partly drawn) | 13.8 | -7.4 | 90.3* | -9.5
CCc1cc2c(=O)[nH]c(-c3ccccn3)nc2s1 | 47.4 | -33.6 | 98.6* | 47.0
CC1C/C(=N\NC(=S)NC(C)C)CC(C)(C)C1 (stereo not drawn) | 33.7 | -10.3 | 100.3* | 65.0*
COc1ccc(/C=N/OCC(=O)Nc2nc3ccccc3s2)cc1 | 62.2 | 1.7 | -4.6 | 26.9
COc1ccc(C2=NN(S(=O)(=O)c3ccccc3)C(c3ccccc3)C2)cc1 (stereo not drawn) | -8.8 | . | . | .
SMILES | CHOP inhibitor | Arbovirus inh | L major viab | WT yeast gro inh
Cc1ccc2nc(NC(=O)Cn3nc(C)c([N+](=O)[O-])c3C)sc2c1 | 33.3 | 5.0 | 68.7* | 3.5
CCN1CCN(C(=O)C2CCN(Cc3nc(-c4cccc(Cl)c4)oc3C)CC2)CC1 | 6.5 | 6.0 | 65.5* | 2.0
Cc1cc(C)c2c3c(cn2n1)c(=O)n(C)c(=O)n3C | . | . | 3.6 | .
Cc1ccc2sc(-c3ccc(NC(=O)CCN4C(=O)c5ccccc5C4=O)cc3)nc2c1 | 34.6 | -6.7 | -5.2 | -1.4
O=C1c2nccnc2C(=O)N1c1ccc(C(F)(F)F)cc1 | 14.3 | 4.5 | -10.2 | -11.0
Cc1cc(-c2cn3ccccc3n2)c(C)n1-c1ccccc1 | -27.4 | -6.7 | 30.1 | 27.9
O=S(=O)(c1ccc(Cl)cc1)N1CCCC(C(F)(F)F)C1 (stereo not drawn) | 21.4 | 1.5 | -3.3 | 12.4
COc1cc(CNCC(C)C)c(Br)cc1OCC(=O)NCc1ccccc1 | 0.2 | 6.9 | 95.8* | -9.0

From PubChem BioAssay
